Screening results: PubChem, National Center for Advancing Translational Sciences (NCATS)
HepG2 tox-1: counter-screen for TGF-b inhibitors: cytotoxicity in HepG2 cells; HepG2 CAGA-GFP viability, ATP luminescence, 18 h; Potency, µM (top dose mostly 46.1 µM), actives largely listed as cytotoxic; 0.76% of 410,000 active
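HepG2 CAGA-GFP cells (1000/well, DMEM with 1% FBS) received compound, then TGF-beta at 500 pg/mL final, and were incubated 18 hours at 37 degrees C. Viability was read by CellTiter-Glo luminescence. Media-only wells were set as complete cell-killing and DMSO as no toxicity.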
ATXN2 expr inh: ATXN2 expression inhibition; HEK-293 ATXN2-luciferase reporter, luminescence, 24 h; Potency, µM (highest dose often 57 µM), usual class: inhibitors; 0.72% of 360,000 active; AID 1745845; further: nearly all actives have a fitted effect of over 55% in size
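qHTS (up to 57 uM final) was run with 24 h compound exposure of reporter cells at 37 °C. Each well was multiplexed: SteadyGlo luminescence measured ATXN2-luciferase expression after a fluorogenic Gly-Phe-AFC viability readout (25 uM final).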
ATXN viability: reduces viability in counter-screen for ATXN expression inhibitors; S2 cells (HEK-293 line with an ATXN2-luciferase reporter) viability, CellTiter-Fluor protease fluorescence, 24 h; Potency, µM (titrated, usually from 56.7 µM), most hits filed as cytotoxic; 0.49% of 400,000 active; AID 651635; further: nearly all actives have a fitted effect of over 40% in size
TGFb SMAD3 inh: blocks TGF-b signaling | HepG2 CAGA-GFP TGF-b/SMAD3 reporter, GFP fluorescence, 18 h; TGF-beta stimulated, 500 pg/mL final | Potency, µM (top dose mostly 46.1 µM), hits mostly inhibitors | 1.2% of 410,000 active | AID 588855; further: nearly all actives have a fitted effect of over 65% in size
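Smad-responsive CAGA-GFP expression was quantified in HEPG2 cells exposed to compounds and 500 pg/mL final TGF-beta for 18 h at 37 degrees C; unstimulated wells defined full inhibition.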
Anesthetic bind: binds horse apoferritin like a general anesthetic. P02791. apoferritin/1-aminoanthracene competitive binding, fluorescence. Potency, µM (highest dose often 77.5 µM), most hits filed as inhibitors. 0.074% of 350,000 active; further: nearly all actives have a fitted effect of over 20% in size
Target sequence (P02791 2-175 limits assumed): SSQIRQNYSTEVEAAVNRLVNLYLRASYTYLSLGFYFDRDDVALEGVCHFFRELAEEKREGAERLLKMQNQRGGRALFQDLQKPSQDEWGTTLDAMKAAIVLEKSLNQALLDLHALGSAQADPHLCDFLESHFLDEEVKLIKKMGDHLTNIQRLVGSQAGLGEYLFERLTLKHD
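Horse-spleen apoferritin (10 uM) was mixed with 50% saturated 1-aminoanthracene in PBS, exposed to compounds for 10 min at room temperature, and read for fluorescence (ex 380 nm, em 535 nm). Competitive displacement was fitted with a four-parameter Hill equation.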
TGFb confirm: confirmation of TGF-b signaling inhibitors in HepG2 reporter cells; shares compounds with TGFb SMAD3 inh; HepG2 CAGA-GFP TGF-b reporter, GFP fluorescence, 18 h; cells stimulated with TGF-beta, 500 pg/mL; Potency, µM (doses to about 46.1 µM), usual class: inhibitors; 63% of 1,600 active; further: nearly all actives have a fitted effect of over 65% in size
HepG2 tox-2: counter-screen for TGF-b inhibitors: cytotoxicity in HepG2 cells | shares compounds with TGFb SMAD3 inh | HepG2 CAGA-GFP viability, ATP luminescence, 18 h; cells stimulated with TGF-beta, 500 pg/mL | Potency, µM (titrated, usually from 46.1 µM), hits mostly inhibitors | 27% of 1,600 active; further: nearly all actives have a fitted effect of over 70% in size
TGFb CCL64 inh: TGF-b inhibition, CCL64 orthogonal assay; shares compounds with TGFb SMAD3 inh; CCL64 CAGA-GFP reporter, TGF-b stimulated, GFP fluorescence, 18 h; Potency, µM (doses to about 46.1 µM), most hits filed as inhibitors; 41% of 1,600 active; further: nearly all actives have a fitted effect of over 65% in size
TGFb COP inh: TGF-b inhibition validated with COP promoter | shares compounds with TGFb SMAD3 inh | HepG2 COP-GFP TGF-b reporter, GFP fluorescence, 18 h; cells stimulated by added recombinant TGF-beta | Potency, µM (highest dose often 46.1 µM), usual class: inhibitors | 3% of 1,600 active; further: nearly all actives have a fitted effect of over 70% in size
Hits are given with their value; - = inactive; ? = inconclusive; . = no result given; [ ] = another dose, or the depositor's remark. Hits are enriched below; roughly 2.4% of the tested compounds scored in any of these assays. The call rests on the fitted dose curve; in most records, active means well fitted curve in the direction sought with a large enough effect; inconclusive means small, poorly fitted or top-dose-only effect, or another doubt; inactive means no such curve, though single readings can be large; an effect the other way counts as inactive or inconclusive.

SMILES | HepG2 tox-1 | ATXN2 expr inh | ATXN viability | TGFb SMAD3 inh | Anesthetic bind | TGFb confirm | HepG2 tox-2 | TGFb CCL64 inh | TGFb COP inh
O=[N+]([O-])c1cccc2nc3ccccc3c(NCCCn3ccnc3[N+](=O)[O-])c12 | - | 0.27µM | ? | 0.11µM | . | 0.1µM | 0.21µM | 0.16µM | -
Cc1cc(C)nc(/N=C(\N)Nc2ccc(CC(=O)OC(C)C)cc2)n1 | - | - | - | 10µM | ? | ? | - | ? | -
O=C(NCC(c1ccco1)N1CCc2ccccc21)C(=O)Nc1ccc(F)cc1F (stereo not given) | - | - | ? | ? | . | 13µM | - | 12µM | -
COc1cc(CN2CCCC(n3cc(C(=O)N4CCCC4)nn3)C2)cc(OC)c1 (stereo not given) | . | . | - | . | . | . | . | . | .
O=c1[nH]c2ccccc2n1CCCN1CCCCC1 | - | -[11.3 µM] | - | - | - | . | . | . | .
COc1ccc(CC2S/C(=N/N=C/c3ccc(O)cc3)NC2=O)cc1 (stereo not given) | - | - | - | - | - | . | . | . | .
Cc1ccccc1C(=O)N1CCN(c2ccc(NC(=O)CSc3ccc(Cl)cc3)cc2)CC1 | - | ? | - | 4.5µM | - | 4.1µM | ? | ? | -
NC1=NC[C@@H](Cc2ccc(O)cc2)N1CCC12CC3CC(CC(C3)C1)C2 | - | ? | ? | 10µM | . | - | - | - | -
COc1ccc(Cl)cc1NC(=O)CSc1nnc(Cc2ccc(C)cc2)c(=O)[nH]1 | - | - | - | 8.9µM | . | 21µM | ? | - | -
COc1cccc(CC2(CO)CCCN(Cc3ccc(C)s3)C2)c1 (stereo not given) | - | - | - | - | - | . | . | . | .
CCN(CC)C(=O)Cn1c(=O)n(CCCCCC(=O)NCc2ccccc2)c(=O)c2sccc21 | - | - | - | - | - | . | . | . | .
Cc1cc(C)nc(/N=C(\N)Nc2ccc(OCc3ccccc3)cc2)n1 | - | ? | ? | 0.25µM | ? | 0.18µM | ? | 18µM | -
CCOCCCNC(=O)c1[nH]c2cc(OC)ccc2c1Sc1ccccc1 | - | - | - | - | - | . | . | . | .
O=C(c1ccc2c(c1)OCO2)C1CCCN(Cc2ccc(OC(F)F)cc2)C1 (stereo not given) | - | . | - | ? | - | ? | ? | ? | -
COC(=O)C1=C(C)N(Cc2ccccc2)C(=NCC(C)C)N[C@H]1c1cccc(C(F)(F)F)c1 | - | ? | ? | ? | . | . | . | . | .
C=CCn1c(O)c(N=NC(=S)Nc2ccc(OC)cc2)c2ccccc21 | - | ? | ? | ? | - | ? | ? | ? | -
Cc1ccc(-n2c(C)cc(C3N=C(N)Nc4nc5ccccc5n43)c2C)c(C)c1 (stereo not given) | - | ? | ? | ? | ? | . | . | . | .
Cc1ccc(-c2c(C(=O)NCc3ccc(F)cc3)oc(=O)c3ccccc23)cc1 | - | - | - | ? | ? | ? | - | - | -
Cc1ccc(-c2c(C(=O)Nc3ccccc3F)oc(=O)c3ccccc23)cc1 | - | - | - | - | - | . | . | . | .
CC(C)(C)c1ccc(Cn2nnc3c(=O)[nH]c(C4CCN(C(=O)c5ccco5)CC4)nc32)cc1 | - | - | - | 13µM | - | 18µM | ? | - | -
